# The source made the active and inactive calls. Rule as the data show it, unless noted: active = inhibition above about 80%; inactive = the rest.
# What was measured:
# [1] = target: 6-phosphogluconate dehydrogenase, decarboxylating (Homo sapiens) (UniProt P52209); assay: inhibition of human phosphogluconate dehydrogenase – biochemical, recombinant enzyme, NADPH absorbance, primary screen (AID 1159550;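 active = at least 20% inhibition of 6-phosphogluconate dehydrogenase activity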); conditions: recombinant 6PGD, NADPH absorbance 341 nm; at 10 µM; stronger effect = higher value
# [2] = viability loss with induced miR-34 in A549 – imaging, A549 dox-inducible miR-34, nuclei and caspase counts, primary screen (AID 1347080;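 active = compounds whose cell count with miR-34 switched on is under 0.7 times the count with it off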); conditions: A549 miR-34 inducible, Hoechst nuclei count, 48 h
# [3] = galactose survival enhancers in mitochondrial complex I cybrids – cell-based, galactose medium, ATP luminescence, primary screen (AID 1645843;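 active = z-score of at least 1.8 in each of two replicates, scored against plate mean and spread of sample wells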;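 also: positive z means more ATP and so rescue of galactose-driven cybrid death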); conditions: complex I mutant cybrid cells, 72 h, stronger effect = higher value
# [4] = MELAS cybrid and Rieske KO viability enhancers – cell-based, MELAS cybrids, Rieske KO mouse fibroblasts, CellTiter-Glo, primary screen (AID 1508586;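 active = mean z-score across replicates of 1.96 or higher in either the MELAS or the Rieske mutant cell line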;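 also: z relative to plate mean and SD of compound and empty wells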); conditions: low glucose
# [5] = target: Mitogen-activated protein kinase 7 (Homo sapiens) (UniProt Q13164); assay: Gal4-ERK5 driven luciferase induction – cell-based, HTS, primary screen (AID 1508626;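 active = luciferase signal above three times the same-plate solvent-only control wells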;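 also: luciferase driven by Gal4-ERK5 fusion binding five Gal4 sites before minimal TATA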); conditions: HeLa Gal4-ERK5 transactivation, 18 h, at 5 µM, stronger effect = higher value
# [6] = growth inhibition, single agent or in combination, cell-based, chromothripsis tumors, cisplatin or BGB combos (AID 1671449); conditions: LFS_MB_P medulloblastoma cells;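 also: cells exposed for 96 hours; 0% = vehicle DMSO and 100% = killing by high DMSO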
# [7] = growth inhibition, single agent and combos, cell-based, chromothripsis tumors, cisplatin or BGB combos (AID 1671450); conditions: HDN33 neuroblastoma cells, stronger effect = higher value;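 also: cells exposed to compound for four days; 0% = vehicle DMSO and 100% = cell killing by high DMSO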
# [8] = growth inhibition, single agents and combos, ICB984, cell-based, cisplatin or BGB combos, synergistic combos for chromothripsis tumors (AID 1671451; call rule not given here;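 also: cells exposed for 96 hours before readout; 0% = vehicle DMSO and 100% = killing by high DMSO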); conditions: ICB984 medulloblastoma cells, drug combinations, stronger effect = higher value
# [9] = growth inhibition, single agents and combos, LFS_MB_1R, cell-based, cisplatin or BGB combos, synergistic combos for chromothripsis tumors (AID 1671452); conditions: LFS_MB_1R medulloblastoma cells, stronger effect = higher value;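 also: cells exposed for 96 hours before readout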
# [10] = growth inhibition, single agents and combos, HTB85, cell-based, BGB or cisplatin IC20 combos, synergistic combos for chromothripsis tumors (AID 1671453); conditions: HTB85 osteosarcoma cells, drug combinations, stronger effect = higher value;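 also: cells exposed for 96 hours before readout; 0% = vehicle DMSO and 100% = high DMSO killing control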
# [11] = growth inhibition, MDA-MB-436, cell-based, BGB or cisplatin combos, synergistic combos for chromothripsis tumors (AID 1671458; call rule not given here;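 also: cells exposed for 96 hours; 0% = vehicle DMSO and 100% = killing by high DMSO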); conditions: MDA-MB-436 breast carcinoma growth inhibition, drug combinations, stronger effect = higher value
# [12] = BT084 cell growth, single and combined drugs, ICGC_MB145, cisplatin and BGB IC40 combos (AID 1671461); conditions: BT084 medulloblastoma cells, drug combinations, stronger effect = higher value;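 also: cells exposed to drugs for 96 hours; 0% = vehicle DMSO and 100% = high DMSO full killing control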
# [13] = RCMB18 cell growth, single agent and combined, cisplatin and BGB IC40 combos (AID 1671462); conditions: RCMB18 medulloblastoma cells, stronger effect = higher value;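 also: cells exposed to compound for four days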
# [14] = CRL1545 cell growth, single agent and combined, cisplatin and BGB IC20 combos (AID 1671464); conditions: CRL1545 osteosarcoma cells, stronger effect = higher value;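 also: cells exposed to compound for 96 hours before readout; 0% = vehicle DMSO and 100% = high DMSO killing control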
# [15] = stronger effect = lower value, cell number ratio, induced over uninduced
# [16] = measured here: relative caspase fold change +Dox/-Dox
# [17] = measured here: total cells with miR-34 induction, stronger effect = lower value
# [18] = measured here: total cells without miR-34 induction
# [19] = MELAS cybrid survival, CellTiter-Glo 48 h, stronger effect = higher value
# [20] = Rieske KO mouse fibroblast survival, CellTiter-Glo 72 h
# [21] = measured here: combination with BGB IC40, at 0.05 µM
# [22] = measured here: with BGB IC20 combination, at 0.5 µM
# [23] = measured here: with cisplatin IC20 combination, at 0.5 µM
# [24] = measured here: combination with cisplatin, at 0.5 µM
# 6-phosphogluconate dehydrogenase, decarboxylating (Homo sapiens), sequence (P52209 whole entry, looked up): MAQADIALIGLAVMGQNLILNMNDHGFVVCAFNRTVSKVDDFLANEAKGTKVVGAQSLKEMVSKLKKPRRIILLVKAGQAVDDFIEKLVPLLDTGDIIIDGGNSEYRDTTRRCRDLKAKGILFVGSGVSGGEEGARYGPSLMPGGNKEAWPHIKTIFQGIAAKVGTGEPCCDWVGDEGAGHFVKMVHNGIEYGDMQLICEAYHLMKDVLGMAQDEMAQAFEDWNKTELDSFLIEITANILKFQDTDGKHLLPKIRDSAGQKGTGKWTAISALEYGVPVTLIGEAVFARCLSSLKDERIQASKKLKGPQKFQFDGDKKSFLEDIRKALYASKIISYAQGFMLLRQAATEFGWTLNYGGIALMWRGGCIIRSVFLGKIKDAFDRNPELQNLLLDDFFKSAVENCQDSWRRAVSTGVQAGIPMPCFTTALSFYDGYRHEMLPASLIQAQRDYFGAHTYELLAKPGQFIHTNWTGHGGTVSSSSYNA
# Mitogen-activated protein kinase 7 (Homo sapiens), sequence (Q13164 whole entry, looked up, the tested form may be a part): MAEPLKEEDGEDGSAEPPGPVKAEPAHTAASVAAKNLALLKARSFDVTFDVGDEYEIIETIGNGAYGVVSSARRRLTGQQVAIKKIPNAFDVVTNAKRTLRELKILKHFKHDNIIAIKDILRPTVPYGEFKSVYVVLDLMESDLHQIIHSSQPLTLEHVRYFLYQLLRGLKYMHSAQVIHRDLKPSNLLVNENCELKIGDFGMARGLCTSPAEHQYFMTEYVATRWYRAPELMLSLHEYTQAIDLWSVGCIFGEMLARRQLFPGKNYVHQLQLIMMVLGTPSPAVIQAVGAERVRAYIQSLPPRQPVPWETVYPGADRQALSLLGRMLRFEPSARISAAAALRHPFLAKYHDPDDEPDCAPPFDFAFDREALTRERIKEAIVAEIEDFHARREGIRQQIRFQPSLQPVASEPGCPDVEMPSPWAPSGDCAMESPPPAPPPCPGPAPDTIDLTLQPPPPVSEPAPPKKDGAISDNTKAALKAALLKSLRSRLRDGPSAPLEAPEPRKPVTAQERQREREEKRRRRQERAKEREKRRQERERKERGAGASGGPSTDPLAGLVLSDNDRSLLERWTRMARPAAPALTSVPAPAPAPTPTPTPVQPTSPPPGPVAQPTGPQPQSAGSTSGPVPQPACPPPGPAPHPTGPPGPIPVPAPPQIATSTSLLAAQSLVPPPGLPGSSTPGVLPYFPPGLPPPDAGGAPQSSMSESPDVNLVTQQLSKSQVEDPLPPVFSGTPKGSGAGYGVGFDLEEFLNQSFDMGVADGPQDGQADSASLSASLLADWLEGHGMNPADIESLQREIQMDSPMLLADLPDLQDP
structure (smiles),measurement,setting,value
O=C(N[C@@H](Cc1ccccc1)C(=O)CCl)OCc1ccccc1,inhibition,[1],6.1% (inactive)
same,fold change,[2]; [15],1.3 (inactive)
same,fold change,[2]; [16],1.36
same,cell count,[2]; [17],816
same,cell count,[2]; [18],626
same,z-score,[3],-1.33 (inactive)
Oc1cc2c(cc1O)[C@@H]1c3ccc(O)c(O)c3OC[C@]1(O)C2,inhibition,[1],1.84% (inactive)
same,fold change,[2]; [15],0.884 (inactive)
same,fold change,[2]; [16],0.956
same,cell count,[2]; [17],9250
same,cell count,[2]; [18],10500
same,z-score,[4]; [19],-0.379 (inactive)
same,z-score,[4]; [20],0.131
same,luciferase signal,[5],28 AU (inactive)
CN(N=O)C(=O)NC1C(O)OC(CO)C(O)C1O (stereo unspecified),inhibition,[1],-8.43% (inactive)
same,fold change,[2]; [15],0.895 (inactive)
same,fold change,[2]; [16],0.982
same,cell count,[2]; [17],7750
same,cell count,[2]; [18],8650
same,z-score,[4]; [19],-0.392 (inactive)
same,z-score,[4]; [20],0.645
same,inhibition,"[6]; at 0.5 µM, stronger effect = higher value",-5.09% (inactive)
same,inhibition,"[6]; measured here: combination with BGB IC20, at 0.005 µM",2.88%
same,inhibition,"[6]; measured here: combination with BGB IC40, at 0.005 µM",-23%
same,inhibition,[6]; [21],9.79%
same,inhibition,"[6]; measured here: combination with cisplatin, at 0.5 µM, stronger effect = higher value",18.7%
same,inhibition,"[6]; measured here: combination with cisplatin, at 5 µM, stronger effect = higher value",-15%
same,inhibition,"[7]; BGB combo, at 5 µM",-42.3%
same,inhibition,[7]; at 0.5 µM,-18.9% (inactive)
same,inhibition,"[7]; cisplatin combo, at 5 µM",-31.9%
same,inhibition,[7]; [22],-17.4%
same,inhibition,[7]; [23],-13.6%
same,inhibition,"[7]; single agent, at 5 µM",-38.9%
same,inhibition,"[8]; BGB IC20 combo, at 0.005 µM",-31.3%
same,inhibition,"[8]; BGB IC40 combo, at 0.005 µM",-16.7%
same,inhibition,"[8]; BGB IC40 combo, at 0.05 µM",-24.6%
same,inhibition,[8]; at 0.5 µM,-5.69% (inactive)
same,inhibition,"[8]; cisplatin combo, at 0.05 µM",-31%
same,inhibition,"[8]; cisplatin combo, at 0.5 µM",-0.064%
same,inhibition,"[8]; cisplatin combo, at 5 µM",-5.86%
same,inhibition,"[8]; measured here: 5 uM single agent, at 5 µM",-8.73%
same,inhibition,[9]; at 0.5 µM,-12.5% (inactive)
same,inhibition,[9]; [21],0.459%
same,inhibition,[9]; [24],-24.7%
same,inhibition,"[9]; measured here: combination with cisplatin, at 5 µM",-26.7%
same,inhibition,[10]; at 0.5 µM,-27.9% (inactive)
same,inhibition,"[10]; measured here: with BGB IC20, at 0.5 µM",-20.4%
same,inhibition,"[10]; measured here: with BGB IC20, at 5 µM",-14.4%
same,inhibition,"[10]; measured here: with cisplatin IC20, at 0.5 µM",-29.4%
same,inhibition,"[10]; measured here: with cisplatin IC20, at 5 µM",-17.4%
same,inhibition,"[10]; single agent, at 5 µM",-23.4%
same,inhibition,[11]; at 0.5 µM,-6.07% (inactive)
same,inhibition,"[11]; measured here: BGB combination, at 0.5 µM",-5.12%
same,inhibition,"[11]; measured here: BGB combination, at 5 µM",4.69%
same,inhibition,"[11]; measured here: cisplatin combination, at 0.5 µM",-11.2%
same,inhibition,"[11]; measured here: cisplatin combination, at 5 µM",0.976%
same,inhibition,[12]; at 0.5 µM,9.28% (inactive)
same,inhibition,"[12]; cisplatin combination, at 0.5 µM",2.65%
same,inhibition,"[12]; cisplatin combination, at 5 µM",-74.8%
same,inhibition,"[12]; measured here: BGB IC40 combination 0.05 uM, at 0.05 µM",-4.62%
same,inhibition,"[12]; single agent, at 5 µM",14.7%
same,inhibition,[13]; at 0.5 µM,8.81% (inactive)
same,inhibition,"[13]; cisplatin combo, at 5 µM",-9.42%
same,inhibition,"[13]; measured here: BGB IC40 combination, at 0.05 µM",-16.3%
same,inhibition,[13]; [24],-21.8%
same,inhibition,"[13]; single agent, at 5 µM",-8.26%
same,inhibition,[14]; at 0.5 µM,3.09% (inactive)
same,inhibition,[14]; [22],-18.9%
same,inhibition,[14]; [23],12.7%
same,inhibition,"[14]; single agent, at 0.05 µM",-1.79%
same,inhibition,"[14]; single agent, at 5 µM",-17.1%

# Reference: PubChem BioAssay
